This note sets out measurements from PubChem BioAssay (NCI).

This is part of a sample that, as a whole, favours compounds with a hit. Of some 79,000 tested, about 15% had one in any assay. Calls of active or inactive are those of the source. No stated cut-off is given here; in the data, active means growth inhibition above about 70%; inactive means the rest.

The nature of one test: NCI Yeast Anticancer Drug Screen. Data for the sgs1 strain (AID 173).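 Further: 0% = growth of vehicle-only control cultures.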 Conditions: S. cerevisiae sgs1 mutant, at 11.0 µM, hits give high values. The method, boiled down: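 Treat defined-mutant yeast with compound; measure growth; calculate inhibition relative to vehicle-treated cells.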
For the compound `COc1cc([C@@H]2c3cc4c(cc3[C@@H](NC(=O)NO)[C@H]3COC(=O)[C@H]23)OCO4)cc(OC)c1O`, the growth inhibition is 3% (inactive). On to `CCOC(=O)/C(=C/c1cccc(Cl)c1)N(CC)CC`, for which the growth inhibition was 41% (inactive). As to `CC(C)OC(=O)NNc1cccc(Cl)c1`, the growth inhibition was 97% (active). With `CCC(=O)C1=C(O)c2cc(OC)ccc2CC1C(=O)OC` (stereo unspecified), the growth inhibition is 4% (inactive). With `O=S(=O)(NC1CCCC(c2ccccc2)C1)c1ccccc1` (stereo unspecified), the growth inhibition is -2% (inactive). With `COc1ccc2nc3cccc([N+](=O)[O-])c3c(NCCCCCC(=O)O)c2c1`, the growth inhibition was 98% (active). On the same count and under the same terms, with `CCO/C=C1\SC(=S)N(c2ccc(OCC)cc2)C1=O` the figure was -34% (inactive). Take `COc1cc(OC)c(CSCC(NC(=O)OCC2c3ccccc3-c3ccccc32)C(=O)O)c(OC)c1` (stereo unspecified): the growth inhibition was 45% (inactive). As for `COC(=O)c1ccccc1N=NNc1cccc(SC)c1`, the growth inhibition is 16% (inactive). On to `CC1=NN(C(=O)c2ccccc2O)C(=O)/C1=C/c1ccco1`, for which the growth inhibition was 67% (inactive). As to `COc1ccccc1NC(=O)c1ccc(Cl)cc1`, the growth inhibition is 2% (inactive). The same measure, in the same setting: for `CC(C)=CCC/C(C)=C/CN1C(=O)C=CC1=O` the value was 99% (active); for `O=C1CSC(c2ccccc2)N1c1ccc(-c2ccc(-n3c(-c4ccccc4)nc4ccccc4c3=O)cc2)cc1` (stereo unspecified), 6% (inactive). On the same count and under the same terms, for `N#CC1OB(O)c2ccccc21` (stereo unspecified) the value was 2% (inactive). For the compound `O=C(NCCNCCNC(=O)c1cc(-c2ccccc2)nc2ccccc12)c1cc(-c2ccccc2)nc2ccccc12`, the growth inhibition is 0% (inactive). Regarding `Brc1ccc(B2Nc3ccccc3N2)cc1`, the growth inhibition was 23% (inactive).

For `CCOP(=O)(OCC)/C(C#N)=C/c1cccc(Oc2ccccc2)c1`, the growth inhibition was 44% (inactive).

The test is the same for the next values; noted with them: S. cerevisiae sgs1 mutant, at 33.0 µM, hits give high values.
As to `CN(C)CC(CN(C)C)C(=O)/C=C/c1ccc(Cl)cc1Cl`, the growth inhibition was 98% (active). For `c1ccc2c(c1)ccn2CCc1c[nH]c2ccccc12`, the growth inhibition is 20% (inactive).

Turning to `CC(C)OC(=O)NNc1c(Cl)cc(Cl)cc1Cl`, the growth inhibition is 8% (inactive).

On to `COc1ccc2nc3cccc([N+](=O)[O-])c3c(NCCNCCO)c2c1`, for which the growth inhibition is 95% (active). With `COc1ccc2c(c1)CCCC(Br)C2=O` (stereo unspecified), the growth inhibition was 74% (active).

`CCC(OC(C)=O)C1CC(C(C)C)CCC1C` (stereo unspecified): the growth inhibition was 18% (inactive). With `O=S(=O)(c1cccc(C(F)(F)F)c1)N1c2ccccc2-n2cccc2C1c1cccnc1` (stereo unspecified), the growth inhibition was 92% (active). Regarding `c1ccc(-c2cc(C3CO3)c3ccccc3n2)cc1` (stereo unspecified), the growth inhibition is 80% (active).

On to `COc1ccc(/C=C2\SC(=S)N(/C=C3\C(=O)N(c4ccccc4)N=C3C)C2=O)cc1OC`, for which the growth inhibition was 86% (active). Consider `CC1=CC(=C(c2ccc(N)c(C)c2)c2ccc(N)c(C)c2)C=CC1=N`, for which the growth inhibition is 51% (inactive). The same measure, in the same setting: with `CC1C(c2ccccc2)SC(=N)N1C` (stereo unspecified) the figure was 1% (inactive); with `CC(/C=C/c1ccc([N+](=O)[O-])o1)=N/N1CC(CN2CCOCC2)OC1=O` (stereo unspecified), 93% (active). For `C=CC(C)(C)N1C(=O)C(C(C)=O)=C(O)C1Cc1c[nH]c2ccccc12` (stereo unspecified), the growth inhibition is 17% (inactive). Consider `O=C1c2cccc3cccc(c23)C(=O)N1CCNCCN1C(=O)c2cccc3cccc(c23)C1=O`, for which the growth inhibition was -1% (inactive).

As for `Cc1ccc([N+](=O)[O-])c2c(NCCC[N+](C)(C)[O-])c3ccccc3nc12`, the growth inhibition was 66% (inactive). For `COC(=O)C(Cc1c[nH]c2ccccc12)N1CN(C)c2ccccc2C1=O` (stereo unspecified), the growth inhibition was 8% (inactive). As to `O=C(/N=N/C(=O)Oc1ccccc1)Oc1ccccc1`, the growth inhibition is -27% (inactive).

Regarding `COc1cc([C@@H]2c3cc4c(cc3[C@@H](NC(=O)NO)[C@H]3COC(=O)[C@H]23)OCO4)cc(OC)c1O`, the growth inhibition is 3% (inactive). For the compound `CCOC(=O)/C(=C/c1cccc(Cl)c1)N(CC)CC`, the growth inhibition was 62% (inactive).

For `CC(C)OC(=O)NNc1cccc(Cl)c1`, the growth inhibition was 98% (active).

Take `CCC(=O)C1=C(O)c2cc(OC)ccc2CC1C(=O)OC` (stereo unspecified): the growth inhibition is 18% (inactive).

As for `O=S(=O)(NC1CCCC(c2ccccc2)C1)c1ccccc1` (stereo unspecified), the growth inhibition was 1% (inactive). In the case of `COc1ccc2nc3cccc([N+](=O)[O-])c3c(NCCCCCC(=O)O)c2c1`, the growth inhibition is 98% (active).

As to `CCO/C=C1\SC(=S)N(c2ccc(OCC)cc2)C1=O`, the growth inhibition was -33% (inactive).

Turning to `COc1cc(OC)c(CSCC(NC(=O)OCC2c3ccccc3-c3ccccc32)C(=O)O)c(OC)c1` (stereo unspecified), the growth inhibition is 95% (active). Take `COC(=O)c1ccccc1N=NNc1cccc(SC)c1`: the growth inhibition is 93% (active).

Regarding `CC1=NN(C(=O)c2ccccc2O)C(=O)/C1=C/c1ccco1`, the growth inhibition is 85% (active). The same measure, in the same setting: for `COc1ccccc1NC(=O)c1ccc(Cl)cc1` the value was 3% (inactive); for `CC(C)=CCC/C(C)=C/CN1C(=O)C=CC1=O`, 100% (active); for `O=C1CSC(c2ccccc2)N1c1ccc(-c2ccc(-n3c(-c4ccccc4)nc4ccccc4c3=O)cc2)cc1` (stereo unspecified), 23% (inactive). On to `N#CC1OB(O)c2ccccc21` (stereo unspecified), for which the growth inhibition is 1% (inactive).

For the compound `O=C(NCCNCCNC(=O)c1cc(-c2ccccc2)nc2ccccc12)c1cc(-c2ccccc2)nc2ccccc12`, the growth inhibition was 0% (inactive). In the case of `Brc1ccc(B2Nc3ccccc3N2)cc1`, the growth inhibition is 35% (inactive). For `CCOP(=O)(OCC)/C(C#N)=C/c1cccc(Oc2ccccc2)c1`, the growth inhibition was 97% (active).
